CRFBP-R2 block – antagonists of CRF-binding protein/CRF-R2 receptor complex | HEK293 CRF-R2/CRF-BP, CRF-induced calcium fluorescence | inhibition, % at 11.8 µM | actives 0.59% (n = 350,000) | AID 588475;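 active = inhibition of the ligand-induced calcium signal above about 50% at the single tested concentration, limit read from the data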
cardiac RTF act – increases calcium sensitivity of human cardiac regulated thin filaments | P19429+P45379 | IANBD-labeled TnC RTF fluorescence at EC20 calcium; 0% EC20 calcium, 100% full calcium | activation, % at 7.2 µM | actives 0.24% (n = 340,000) | AID 493008;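 active = activation above the mean over all tested compounds plus 3 SD, cut at about 30% in these data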;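 note: rise in fluorescence read as greater calcium sensitivity of cardiac thin filaments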
IDE act – activators of human insulin-degrading enzyme in cells | P14735 | HEK cells, FAbeta-B cleavage, fluorescence polarization; 0% vehicle, 100% cell-free pure enzyme wells | activation, % at 5.96 µM | actives 0.073% (n = 340,000) | AID 493087;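 active = activation above the mean of all tested compounds plus 3 SD, set per screening campaign, cut at about 17% in these data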
Target sequence (P14735 whole entry, looked up): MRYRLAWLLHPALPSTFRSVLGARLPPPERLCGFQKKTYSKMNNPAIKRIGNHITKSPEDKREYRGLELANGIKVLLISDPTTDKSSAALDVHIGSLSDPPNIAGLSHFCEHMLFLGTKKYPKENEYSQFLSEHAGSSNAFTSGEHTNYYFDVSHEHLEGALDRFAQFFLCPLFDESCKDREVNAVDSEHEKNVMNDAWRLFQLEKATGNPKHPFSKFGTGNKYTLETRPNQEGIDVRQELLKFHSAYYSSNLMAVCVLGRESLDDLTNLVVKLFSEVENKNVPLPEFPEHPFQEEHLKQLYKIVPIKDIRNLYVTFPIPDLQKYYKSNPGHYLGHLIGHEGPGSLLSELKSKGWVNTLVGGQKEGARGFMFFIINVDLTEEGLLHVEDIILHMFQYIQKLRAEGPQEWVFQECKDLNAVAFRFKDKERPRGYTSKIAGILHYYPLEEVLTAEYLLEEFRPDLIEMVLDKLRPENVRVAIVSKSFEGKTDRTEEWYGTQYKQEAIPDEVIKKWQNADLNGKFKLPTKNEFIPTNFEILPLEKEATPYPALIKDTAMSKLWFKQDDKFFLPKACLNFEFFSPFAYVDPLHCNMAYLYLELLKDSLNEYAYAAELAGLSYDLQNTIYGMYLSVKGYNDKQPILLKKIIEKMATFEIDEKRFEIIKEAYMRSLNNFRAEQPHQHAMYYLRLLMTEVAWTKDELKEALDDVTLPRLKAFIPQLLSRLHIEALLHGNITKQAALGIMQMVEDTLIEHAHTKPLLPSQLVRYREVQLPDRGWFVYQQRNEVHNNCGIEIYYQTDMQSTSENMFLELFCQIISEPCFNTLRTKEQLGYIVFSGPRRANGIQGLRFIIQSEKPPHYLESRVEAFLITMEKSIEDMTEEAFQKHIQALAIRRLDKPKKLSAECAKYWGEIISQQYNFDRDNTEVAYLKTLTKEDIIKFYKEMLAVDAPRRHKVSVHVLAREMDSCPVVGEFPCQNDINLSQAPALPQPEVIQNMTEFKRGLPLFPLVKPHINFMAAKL
IDE cell inh – cellular human IDE inhibition; AID 434962; inhibition, % at 5.59 µM; actives 0.41% (n = 320,000); HEK cells, FAbetaB cleavage, fluorescence polarization;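 active = percent inhibition above the average of all tested compounds plus 3 SD, set per screening campaign, cut at about 16% in these data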;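 note: IDE supplied by intact live HEK cells; FP after avidin binding of uncleaved biotin substrate so inhibition keeps polarization high; 0% = DMSO wells and 100% = 60 µM reference IDE inhibitor Ii1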
CRFBP-R2 agonist – agonists of human CRF-binding protein/CRF-R2 receptor complex; HEK293 CRF-R2/CRF-BP, calcium dye fluorescence (FLIPR); percent of saturating CRF peptide response; activation, % at 13.2 µM; actives 0.46% (n = 350,000);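 active = activation of at least 50%, plus an integration ratio under a set limit after plate pattern correction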;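 note: plate controls were neutral control wells without compound for no effect and CRF at EC100 for full effect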
Cardiac RTF inh – cardiac RTF calcium desensitization; inhibition, % at 7.15 µM; actives 0.12% (n = 340,000); IANBD-labeled cardiac RTF, Ca2+ fluorescence; P19429+P45379;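 active = inhibition above the mean inhibition of all tested compounds plus 3 SD, cut at about 17% in these data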;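 note: assay run at fixed EC70 calcium of 1.6 mM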
The depositor's hits bear a star; i = inactive; . = no result shown. Rows were chosen to be rich in hits. Some 1.5% of all compounds tested hit in one or more screens of this group.

SMILES	CRFBP-R2 block	cardiac RTF act	IDE act	IDE cell inh	CRFBP-R2 agonist	Cardiac RTF inh
Cc1ccccc1-n1c(/C=C/c2ccccn2)nc2ccccc2c1=O	0.3	-1.0	-1.8	2.3	-1.4	-1.5
O=C1CC23c4ccccc4N4C(=O)CC5OCC=C6CN1C2CC6C5C43 (configuration not stated)	0.8	-7.5	-3.0	.	0.6	1.1
N#Cc1ccc(NC(=S)N2Cc3ccccc3-n3nncc3C2)cc1	20.0	.	.	.	-1.1	.
CC1CC(C)OP(=O)(OCCC#N)O1 (configuration not stated)	11.1	-3.9	1.6	.	-0.9	-5.8
O=c1c2ccccc2nc(/C=C/c2ccccc2)n1-c1ccc(O)cc1	-3.8	3.2	2.7	7.0	0.9	2.3
CC(C)(C)c1cc(C=C(C#N)C#N)cc(C(C)(C)C)c1O	35.1	2.0	2.0	3.0	53.4*	8.6
Cc1cc(N(CCCl)CCCl)ccc1C=Cc1ccncn1	-48.9	78.6*	-25.6	.	37.3	-94.7
O=[N+]([O-])c1ccc(N2CCCCCC2)c2nonc12	-135.9	316.4*	-68.1	-21.2	191.5*	-455.9
C[C@H](CO)N1C[C@H](C)[C@H](CN(C)C(=O)Oc2ccccc2)OCc2cnnn2CCCC1=O	-12.7	.	.	.	-0.8	.
Oc1cc(Cl)c(Cl)c(Cl)c1Cl	30.1	0.8	6.5	.	26.6	-0.2
Cc1ccc(CN2CCC3CCC(C3)C2)c(O)c1 (configuration not stated)	14.5	-4.8	2.4	.	-2.8	5.0
O=c1c2ccccc2nc(/C=C/c2ccc(O)cc2)n1-c1ccccc1O	-3.4	-3.0	-32.5	33.6*	-0.7	-3.4
C=CCN1CCC2(C)c3cc(O)ccc3CC1C2C (configuration not stated)	-68.5	-0.1	3.6	2.6	63.3*	10.9
Oc1cc(Cl)c(Cl)c(Cl)c1	55.1*	-2.1	1.3	.	20.1	-1.2
C[C@]12CCC3C(CC[C@H]4C[C@H](O)CC[C@]34C)C1C[C@@H](O)[C@H]2O (some centres not stated)	-0.6	.	.	.	3.5	.
COC(=O)Cn1cc(/C=C2\C(=O)NC(=O)N(c3ccccc3)C2=O)c2ccccc21	-48.0	4.6	-2.7	-1.9	87.3*	-10.3
Cc1ccc(Sc2ccc(C=C3C(=O)N(C)C(=O)N(C)C3=O)o2)cc1	-98.8	8.9	-14.3	-0.2	29.6	-39.0
O=Cc1c(C(=O)O)n(Cc2ccc(Cl)cc2)c2ccccc12	-36.9	319.9*	-24.4	9.4	30.8	-342.8
CCC(C)c1ccc(N2C(=O)NC(=O)/C(=C/c3cccn3CCOc3ccc(C)cc3)C2=O)cc1 (configuration not stated)	-90.7	1.3	-0.1	0.0	60.4*	-11.8
O=C(O)Cn1cc(C(=O)c2ccccc2)c2ccccc21	-21.7	6.7	-1.1	-2.1	3.7	-3.0
Cc1c2ccncc2c(C)c2c1[nH]c1ccccc12	-135.1	4.1	1.7	7.6	101.0*	10.1
CCC1(CC)C(=O)N(Cc2ccccc2)C(=O)N(Cc2ccccc2)C1=O	86.6*	-5.7	5.8	-5.6	9.9	-4.4
Cc1ccc(N2C(=O)NC(=O)/C(=C/c3ccoc3)C2=O)cc1	-13.1	0.9	-26.7	.	11.1	-12.3
O=[N+]([O-])c1ccc(N2CCCCC2)c2ncccc12	-4.6	0.4	3.0	-9.3	-1.7	0.8
CC(C)CN1Cc2ccccc2-n2nncc2C1	-1.5	.	.	.	-1.0	.
SMILES	CRFBP-R2 block	cardiac RTF act	IDE act	IDE cell inh	CRFBP-R2 agonist	Cardiac RTF inh
Nc1ccc2ccc3cccc[n+]3c2c1	-92.4	742.6*	46.1*	-28.0	163.0*	i
CCC1C2Cc3ccc(O)cc3C1(CC)CCN2C (configuration not stated)	16.6	-0.6	4.6	.	-1.0	-5.2
Oc1ccc(/C=N/NP(=S)(c2ccccc2)c2ccccc2)cc1	51.5*	-2.9	6.5	0.7	-0.5	9.7
c1ccc(C2(NC3=NCCO3)CCCCC2)cc1	7.8	.	.	.	31.5	.
O=C1NC(=O)N(Cc2ccccc2)C(=O)/C1=C\N1CCCc2ccccc21	2.8	36.3*	-48.2	12.0	10.4	-62.3
CCOP(=O)(OCC)c1cc(CC)ccc1O	93.1*	-4.7	6.7	-0.1	-2.5	-5.7
CCCCn1c(O)c(C(=O)/C=C/c2c[nH]c3ccccc23)c(=O)[nH]c1=O	-100.5	66.7*	-6.0	1.4	130.1*	-27.7
Nc1cccc2c1Cc1cc([N+](=O)[O-])ccc1-2	-86.2	-4.0	2.9	.	61.5*	-3.5
c1ccc(CCCN2CCN(CCOC(c3ccccc3)c3ccccc3)CC2)cc1	18.1	0.1	0.2	-1.8	0.0	-13.9
COc1ccc(OC(=O)N(C)C[C@@H]2OCc3ccccc3-c3c(n(C)c4ccccc34)C(=O)N([C@H](C)CO)C[C@@H]2C)cc1	-17.9	.	.	.	2.8	.
O=C1NC(=O)C(=CN2CCc3ccccc32)C(=O)N1	-8.7	6.7	-1.6	2.0	1.7	-12.5
CN1C(=O)C(=Cc2ccc(N3CCCCCC3)o2)C(=O)N(C)C1=S	-81.8	58.0*	-26.9	11.9	99.1*	-14.7
C=C(C)[C@@]12OC3(c4ccccc4)O[C@@H]1C1[C@@H]4O[C@]4(CO)[C@@H](O)[C@]4(O)C(=O)C(C)=C[C@H]4[C@@]1(O3)[C@H](C)[C@H]2OC(=O)/C=C/C=C/c1ccccc1 (some centres not stated)	111.5*	3.3	3.2	-0.9	1.6	-0.6
CCc1nc2ccccc2c(=O)n1-c1ccccc1OC	-2.1	-2.5	1.4	.	0.8	-1.1
CCOC(=O)c1c(/N=C/C2C(=O)NC(=S)NC2=O)sc(C)c1C	.	.	.	6.0	.	.
CN1CN(c2ccccc2)C2(CCN(CCCSc3ccccc3NC(=O)/C=C/c3ccccc3)CC2)C1=O	-9.2	-3.0	2.4	.	94.7*	-3.3
C=C(C)CC1(CC)C(=O)NC(=S)NC1=O	5.1	.	.	.	-2.8	.
CN1C(=O)C(=Cc2ccc(N3CCOCC3)o2)C(=O)N(C)C1=O	0.8	71.6*	-21.4	11.0	47.7	-83.7
CCOC(=O)c1c(/N=C/C2C(=O)NC(=S)NC2=O)sc2c1CCC2	-101.8	.	.	9.0	97.8*	.
Cc1cc(N(CCCl)CCCl)ccc1/C=N/N=C(\N)c1cnccn1	-19.6	5.5	0.8	0.3	0.5	-3.1
O=C(NCC1=C(c2ccc3ccccc3c2)C[C@@H]2CC[C@H]1N2Cc1ccco1)c1ccc([N+](=O)[O-])cc1	-11.3	.	.	.	-2.1	.
COC(=O)C1=C(C(=O)OC)C2OC1c1cc3ccccc3cc12	-9.4	-2.3	-11.0	.	20.1	-12.9
O=C(NC(=S)N1CC1)c1ccccc1	14.7	.	.	.	4.7	.

Assay outcomes as filed in PubChem BioAssay.
